Activity calls are given as the source filed them. The rule behind the calls is not given here.
Key:
[1] = kinase inhibitors against Plasmodium liver-stage infection, cell-based, known kinase inhibitor set, luminescence, hepatoma host viability (AID 624392); conditions: Plasmodium liver stage in hepatoma cells, luciferase luminescence, concentration not given here; liver cell % of control: measured here: host liver cell viability; parasite % of control: stronger effect = lower value;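 note: infected cells incubated roughly two days before readout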
[2] = modulators of glucocorticoid suppression of NF-kB, cell-based, luciferase, IL-1B stimulus, dexamethasone (AID 624486); conditions: NF-kB luciferase reporter, IL-1B + dexamethasone, luminescence; percent of negative control (+Dex): actives lie on both sides, concentration not given here; z-score: measured here: IL-1B alone, no Dex;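 for percent of negative control (+Dex): 100% = mean signal of vehicle control wells on the plate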
[3] = target: Cellular tumor antigen p53 (Homo sapiens) (UniProt P04637); test: kinase inhibitors altering GFP-p53 stability in HPV16-positive cells, imaging, known kinase inhibitor set, EGFP/DsRed ratio (AID 1053116); conditions: stronger effect = higher value; EGFP object count: measured here: GFP-p53 positive objects count;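 note: cells exposed to compounds for 24 h at 37 °C before reading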
Chain of Cellular tumor antigen p53 (Homo sapiens) (P04637 whole entry, looked up): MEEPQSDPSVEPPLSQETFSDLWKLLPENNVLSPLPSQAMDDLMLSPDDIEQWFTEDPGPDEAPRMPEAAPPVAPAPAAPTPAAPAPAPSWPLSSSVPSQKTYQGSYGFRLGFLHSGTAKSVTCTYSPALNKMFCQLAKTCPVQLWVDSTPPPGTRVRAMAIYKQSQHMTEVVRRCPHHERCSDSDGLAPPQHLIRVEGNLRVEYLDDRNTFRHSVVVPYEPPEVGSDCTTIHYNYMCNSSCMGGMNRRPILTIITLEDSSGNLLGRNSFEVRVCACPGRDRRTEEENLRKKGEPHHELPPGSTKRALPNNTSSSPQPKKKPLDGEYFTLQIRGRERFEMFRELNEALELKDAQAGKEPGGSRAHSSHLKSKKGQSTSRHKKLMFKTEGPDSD

[4] = IRF3 reporter activation in THP-1 macrophages, cell-based, PMA-stimulated THP-1, luminescence (AID 1053176); conditions: PMA-differentiated THP-1, IRF3 reporter luminescence; stronger effect = higher value

SMILES | liver cell % of control [1] [%] | parasite % of control [1] | percent of negative control (+Dex) [2] | z-score [2] | EGFP object count [3] | EGFP/DsRed ratio [3] | fraction signal [4]
O=C1Nc2ccc(F)c3c(OCCO)cc(-c4ccc[nH]4)c1c23 | 83.9 | 52.1% (inactive) | 105% (inactive) | 1.54 | 6 | 0.192 (inactive) | -0.016 (inactive)
Nc1c(C(=O)c2cccc(C#CCO)c2)cnn1-c1ccc(F)cc1 | 100 | 58.9% (inactive) | 108% (inactive) | 1.13 | 1.5 | 0.0236 (inactive) | 0.008 (inactive)
O=C1OC(=O)C(c2c[nH]c3ccccc23)=C1c1c[nH]c2ccccc12 | 99.6 | 48.8% (inactive) | 95% (inactive) | 1 | 3.5 | 0.0625 (inactive) | -0.018 (inactive)
O=C1NC(=NCCc2cccs2)SC1=Cc1ccc2ncccc2c1 | 118 | 40.6% (inactive) | 96% (inactive) | -0.36 | 4.5 | 0.079 (inactive) | -0.003 (inactive)
Cn1cc(C2=C(c3cn(C)c4ccc(OCc5ccccc5)cc34)C(=O)NC2=O)c2ccccc21 | 97.7 | 46.6% (inactive) | 101% (inactive) | -0.035 | 4.5 | 0.132 (inactive) | -0.016 (inactive)
CC(=O)Nc1ccc2c(c1)C(c1ccccc1Cl)=Nc1c(n[nH]c1C)N2 | 93.6 | 30.4% (inactive) | 95% (inactive) | -0.58 | 28.5 | 0.33 (inactive) | -0.003 (inactive)
Cn1cc(C2=C(c3cn(C)c4cc(N)ccc34)C(=O)NC2=O)c2ccccc21 | 85.5 | 26.4% (inactive) | 96% (inactive) | -2.26 | 41.5 | 0.462 (inactive) | -0.0115 (inactive)
CON=C(c1ccccc1)c1cnn(-c2ccccc2)c1N | 121 | 79.3% (inactive) | 98.5% (inactive) | 0.245 | 3.5 | 0.128 (inactive) | 0.0055 (inactive)
COc1ccc(N2Cc3cnc(Nc4ccccc4)nc3N(C3CCC(O)C3)C2=O)cc1 (configuration not stated) | 114 | 234% (inactive) | 67% (active) | -1.67 | 1.5 | 0.0589 (inactive) | -0.007 (inactive)
Cn1cc(C2=C(c3cn(C)c4ncccc34)C(=O)NC2=O)c2ccccc21 | 95.3 | 38.8% (inactive) | 100% (inactive) | -0.87 | 20 | 0.579 (inactive) | -0.009 (inactive)
CC(=O)N[C@H](Cc1ccc(OP(=O)(O)O)cc1)C(=O)N[C@@H]1CCC(=O)N2CCC[C@@H](C(=O)N[C@H]3CCc4ccccc43)N2C1=O | 122 | 61.5% (inactive) | 95.5% (inactive) | 0.9 | 6 | 0.211 (inactive) | -0.003 (inactive)
Nc1c(C(=O)c2cccc(OCCN3CCOCC3)c2)cnn1-c1ccc(F)cc1 | 121 | 47.9% (inactive) | 100% (inactive) | 0.485 | 4 | 0.127 (inactive) | -0.009 (inactive)
O=C1NC(=NCc2cccs2)SC1Cc1ccc2ncccc2c1 (configuration not stated) | 108 | 12.8% (inactive) | 96% (inactive) | -0.14 | 2.5 | 0.109 (inactive) | 0.0035 (inactive)
COc1cccc(C2=C(c3cn(C)c4cccc(OC)c34)C(=O)NC2=O)c1 | 91.4 | 121% (inactive) | 99% (inactive) | 0.35 | 9 | 0.102 (inactive) | 0.0015 (inactive)
Nc1c(C(=O)c2cccc(CCCN3CCOCC3)c2)cnn1-c1ccc(F)cc1 | 97.8 | 48.1% (inactive) | 109% (inactive) | 1.09 | 6 | 0.339 (inactive) | -0.005 (inactive)
CCn1c(=O)c(Oc2ccc(F)cc2F)cc2cnc(NC3CCOCC3)nc21 | 103 | 55.7% (inactive) | 85.5% (inactive) | -0.82 | 3.5 | 0.0988 (inactive) | -0.005 (inactive)
O=C1NC(=NCCCc2ccccc2)SC1=Cc1ccc2ncccc2c1 | 104 | 43% (inactive) | 83% (inactive) | -0.69 | 5 | 0.104 (inactive) | -0.011 (inactive)
O=c1[nH]c2nc(NC3CCOCC3)ncc2cc1Oc1ccc(F)cc1F | 94.5 | 56.1% (inactive) | 104% (inactive) | 0.61 | 2 | 0.08 (inactive) | -0.003 (inactive)
CC(=O)NC(Cc1ccc(OP(=O)(O)O)cc1)C(=O)NC1CCC(=O)N2CCCC(C(=O)NCc3cccc4ccccc34)N2C1=O (configuration not stated) | 98.5 | 45.1% (inactive) | 100% (inactive) | -0.165 | 8 | 0.214 (inactive) | -0.0075 (inactive)
O=C1C(c2c[nH]c3ccccc23)=C(c2c[nH]c3ccccc23)C(=O)N1O | 107 | 29% (inactive) | 94% (inactive) | -1.25 | 5.5 | 0.0849 (inactive) | 0.0015 (inactive)
Cn1c(=O)c(-c2ccccc2Cl)cc2cnc(NC3CCOCC3)nc21 | 100 | 252% (inactive) | 93% (inactive) | -0.175 | 1 | 0.00654 (inactive) | -0.0055 (inactive)
